Compound activity deposited in PubChem BioAssay by National Center for Advancing Translational Sciences (NCATS).
Sampled rows, rich in hits. Any-hit rate of the full collection: about 2.2%.
HepG2 viability – qHTS for Inhibitors of TGF-b: Cytotox Counterscreen | HepG2 CAGA-GFP viability, ATP luminescence, 18 h | Potency, µM (series often up to 46.1 µM), for inactives: top-dose activity change, negative = cytotoxicity, hits mostly cytotoxic | AID 588856, 2011 | 410,000 compounds, 0.76% hits; also: potency is read from the fitted curve at half-maximal effect
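CellTiter-Glo luminescence gave cytotoxicity after 18 hours at 37 degrees C. The cells were HepG2 CAGA-GFP in 1% FBS DMEM, stimulated with 500 pg/mL TGF-beta after compound addition. %Activity was normalised to no-cell wells (complete cell-killing) and DMSO (no toxicity), and curves were fitted and classified.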
ATXN2 expr inh – Primary qHTS for Inhibitors of ATXN expression; HEK-293 ATXN2-luciferase reporter, luminescence, 24 h; Potency, µM (doses to about 57 µM), for inactives: at the top dose activity change, negative = inhibition, usual class: inhibitors; 360,000 compounds, 0.72% hits; AID 1745845, 2022; also: potency is read from the fitted curve at half-maximal effect; % is scaled to controls: 0 for no effect and ±100 for the full control effect; nearly all actives have a fitted effect of over 55% in size
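qHTS (up to 57 uM final) was run with 24 h compound exposure of reporter cells at 37 °C. Each well was multiplexed: SteadyGlo luminescence measured ATXN2-luciferase expression after a fluorogenic Gly-Phe-AFC viability readout (25 uM final).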
IDH1 R132H inh – qHTS for Inhibitors of mutant isocitrate dehydrogenase 1 (IDH1): qHTS. Potency, µM (highest dose often 76.6 µM), for the others: at the highest dose activity change, negative = inhibition, usual class: inhibitors. IDH1-R132H enzyme, NADPH consumption, diaphorase/resazurin fluorescence. 390,000 compounds, 0.093% hits. Isocitrate dehydrogenase [NADP] cytoplasmic (Homo sapiens), O75874. AID 602179, 2012; also: potency is read from the fitted curve at half-maximal effect; % is scaled to controls: 0 for no effect and ±100 for the full control effect; nearly all actives have a fitted effect of over 65% in size
Target sequence (O75874 whole entry R132H, stated change not applied): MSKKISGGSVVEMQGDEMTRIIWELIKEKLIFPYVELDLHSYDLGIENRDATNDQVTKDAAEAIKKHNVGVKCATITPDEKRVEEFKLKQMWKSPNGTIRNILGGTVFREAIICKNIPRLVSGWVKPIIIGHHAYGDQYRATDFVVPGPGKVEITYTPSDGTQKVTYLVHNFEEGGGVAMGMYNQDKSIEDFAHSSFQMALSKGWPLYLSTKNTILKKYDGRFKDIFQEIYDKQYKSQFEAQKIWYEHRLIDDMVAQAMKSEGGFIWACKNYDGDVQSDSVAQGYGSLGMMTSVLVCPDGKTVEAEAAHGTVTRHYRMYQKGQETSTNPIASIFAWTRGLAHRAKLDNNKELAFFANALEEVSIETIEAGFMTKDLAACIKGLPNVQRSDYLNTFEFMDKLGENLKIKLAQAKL
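IDH1-R132H (0.5 ug/mL dispensed) in pH 7.5 Tris buffer was preincubated 30 min with compound, then given a substrate mix of 0.016 mM NADPH and 2 mM alpha-KG for 80 min at room temperature; remaining NADPH was read by diaphorase/resazurin fluorescence.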
S2 tox – Viability Counterscreen for Primary qHTS for Inhibitors of ATXN expression; 400,000 compounds, 0.49% hits; S2 cells (HEK-293 line with an ATXN2-luciferase reporter) viability, CellTiter-Fluor protease fluorescence, 24 h; AID 651635, 2014; Potency, µM (top dose mostly 56.7 µM), most hits filed as cytotoxic; also: potency is read from the fitted curve at half-maximal effect; nearly all actives have a fitted effect of over 40% in size
TGFb SMAD3 inh – qHTS for Inhibitors of TGF-b; HepG2 CAGA-GFP TGF-b/SMAD3 reporter, GFP fluorescence, 18 h; TGF-beta stimulated, 500 pg/mL final; Potency, µM (top dose mostly 46.1 µM), for the others: at the highest dose activity, negative = inhibition, most hits filed as inhibitors; 410,000 compounds, 1.2% hits; AID 588855, 2011; also: potency is read from the fitted curve at half-maximal effect; % is scaled to controls: 0 for no effect and ±100 for the full control effect; nearly all actives have a fitted effect of over 65% in size
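Cell-based qHTS in HEPG2 carrying a CAGA-GFP Smad reporter; compounds added before 500 pg/mL final TGF-beta, 18 h incubation at 37 degrees C, GFP fluorescence quantified per cell by imaging cytometry.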
LDHA inh – qHTS assay for inhibitors of human lactate dehydrogenase; purified LDHA, NADH/diaphorase-resazurin fluorescence; active compounds read low; activity change, % (values are at about 110 or 230 µM); L-lactate dehydrogenase A chain (Homo sapiens), P00338; 480,000 compounds, 0.15% hits; AID 1347041, 2019; in the data active = activity change below about -30%; inconclusive = mostly about -25% to -30%;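 also: plate controls were DMSO wells for no effect and wells without enzyme for full effect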
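LDH5 2 nM; NADH 0.06 mM, pyruvate 0.2 mM; 200 mM Tris pH 7.4, EDTA, Tween-20; 5 min RT. Detection: diaphorase 0.133 mg/mL + resazurin 37 µM, fluorescence ex540/em590 at 0 and 20 min; normalized to enzyme-free and DMSO wells.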
* = called active by the depositor; ! = not active in a repeat; [ ] = dose if it differs, or a comment. Unless noted, calls follow the shape of the dose curve; as a rule, active = well fitted curve in the direction sought with a large enough effect; inconclusive = small, poorly fitted or top-dose-only effect, or another doubt; inactive = no such curve, though single readings can be large; an effect the other way counts as inactive or inconclusive.

Results for COc1ccc(CNC(=S)Nc2cc(C)cc(C)c2)cc1 ?
HepG2 viability: -50%; ATXN2 expr inh: -11%; IDH1 R132H inh: -4%; S2 tox: inactive; TGFb SMAD3 inh: -9%; LDHA inh: -13

What do the screens show for `C#CCOCCOCCOCCNc1nc(N2CCN(C(=O)CCCCCCCCCCNC(=O)[C@H](CCCCN)n3cc(C[C@@H](C)CC)nn3)CC2)nc(N2CCN(C(=O)CCCCCCCCCCNC(=O)[C@@H]([C@H](C)O)n3cc(C)nn3)CC2)n1`?
HepG2 viability: 13µM*; ATXN2 expr inh: 10µM*; IDH1 R132H inh: 0%[38.3 µM]; S2 tox: 10µM*; TGFb SMAD3 inh: inconclusive; LDHA inh: 1

Results for COc1ccc(C2CC(c3ccc(Cl)cc3)=NN2c2ccc(S(N)(=O)=O)cc2)cc1 (centres undefined) ?
HepG2 viability: 18µM*; ATXN2 expr inh: 0%; IDH1 R132H inh: -9%; TGFb SMAD3 inh: inconclusive; LDHA inh: -4

What do the screens show for `CC(C)[C@H]1c2ccc(F)cc2CC[C@@]1(CCN(C)CCCc1nc2ccccc2[nH]1)OC(=O)C1CC1`?
HepG2 viability: -109%; TGFb SMAD3 inh: 11µM*; LDHA inh: 3

Results for CCCCCCCCCCCCCCCC[n+]1cccc2ccccc21 ?
HepG2 viability: 11µM*; ATXN2 expr inh: inconclusive; IDH1 R132H inh: -4%; S2 tox: 18µM*; TGFb SMAD3 inh: 6.3µM*; LDHA inh: -21

How did COCCNC(=O)c1sc2ncccc2c1-n1c(C)ccc1C do in these assays?
HepG2 viability: 5%; ATXN2 expr inh: -2%; IDH1 R132H inh: 7%; S2 tox: inactive; TGFb SMAD3 inh: 14%; LDHA inh: 2

What do the screens show for `CCSc1nnc(NC(=O)NC(C)(C(F)(F)F)C(F)(F)F)s1`?
HepG2 viability: -41%; ATXN2 expr inh: -16%; IDH1 R132H inh: -1%; S2 tox: inactive; TGFb SMAD3 inh: inconclusive; LDHA inh: -3

How did COc1cccc(NC(=O)Cn2c(=O)n(-c3ccc(Cl)cc3)c(=O)c3sc4ccccc4c32)c1 do in these assays?
HepG2 viability: -24%; IDH1 R132H inh: -11%; TGFb SMAD3 inh: 0%; LDHA inh: -10

Results for COc1ccc(NS(=O)(=O)c2ccc3c(c2)CCN3C(=O)C2CC2)cc1OC ?
HepG2 viability: -17%; IDH1 R132H inh: 0%; TGFb SMAD3 inh: -7%; LDHA inh: -16

What do the screens show for `CCN1c2ccccc2NC2N=C(OC)C(c3ccccc3)C21` (centres undefined)?
HepG2 viability: 11µM*; ATXN2 expr inh: inconclusive; IDH1 R132H inh: 13%; S2 tox: inactive; TGFb SMAD3 inh: 13µM*; LDHA inh: 17

What do the screens show for `O=C(Nc1ccc(S(=O)(=O)NC2=NCCCCC2)cc1)c1cccs1`?
HepG2 viability: -14%; IDH1 R132H inh: 5%; S2 tox: inactive; TGFb SMAD3 inh: 0%; LDHA inh: -10

Results for C[C@]1(CO)CN(c2cc(C(=O)Nc3ccc4c(c3)-c3c(c(C(N)=O)nn3-c3ccc(F)cc3)CC4)c(Cl)cn2)C[C@@]1(C)CO ?
ATXN2 expr inh: 8.6µM*

How did CCCCOc1ccc(C(=O)NCCS(=O)(=O)N2CCN(c3ccc(F)cc3)CC2)cc1 do in these assays?
HepG2 viability: 3%; IDH1 R132H inh: 5%; TGFb SMAD3 inh: -2%; LDHA inh: 2

How did Cc1cc(NCc2ccccn2)n2ncc(-c3ccc(Cl)cc3)c2n1 do in these assays?
HepG2 viability: -49%; ATXN2 expr inh: -14%; IDH1 R132H inh: 2%; S2 tox: inconclusive; TGFb SMAD3 inh: 11µM*; LDHA inh: -1

How did COc1ccc(F)c(CN2CCOc3ccc(CN4CCC(O)(c5cccnc5)CC4)cc3C2)c1 do in these assays?
S2 tox: inactive

What do the screens show for `C=CCN(c1ccccc1)S(=O)(=O)c1cccc(C(=O)N2CCCC2)c1`?
HepG2 viability: -6%; ATXN2 expr inh: 0%; IDH1 R132H inh: 3%; S2 tox: inactive; TGFb SMAD3 inh: -29%; LDHA inh: 0

Results for Nc1ccc2nc(-c3ccc(O)cc3)sc2c1 ?
HepG2 viability: -46%; ATXN2 expr inh: 0%; IDH1 R132H inh: -9%; S2 tox: inactive; TGFb SMAD3 inh: 10%; LDHA inh: 9

How did CC1=NC(=O)C(N=Nc2cccc(C(=O)O)c2)N1c1ccccc1 (centres undefined) do in these assays?
HepG2 viability: -7%; ATXN2 expr inh: 8.9µM*; IDH1 R132H inh: 1%; S2 tox: inconclusive; TGFb SMAD3 inh: -15%; LDHA inh: inconclusive

Results for Cc1ccc(N(C(=O)CCl)C(C(=O)NC2CCCCC2)c2cccnc2)cc1C (centres undefined) ?
HepG2 viability: -26%; ATXN2 expr inh: 3.2µM*; IDH1 R132H inh: -8%; S2 tox: 2.8µM*; TGFb SMAD3 inh: inconclusive; LDHA inh: -8

How did O=C1C(Cc2ccccc2)Nc2ncnc(N3CCc4ccccc4C3)c2N1Cc1ccc(Cl)cc1 (centres undefined) do in these assays?
HepG2 viability: -20%; ATXN2 expr inh: inconclusive; IDH1 R132H inh: -7%[38.3 µM]; S2 tox: inconclusive; TGFb SMAD3 inh: 18µM*; LDHA inh: 1

What do the screens show for `Cc1onc(-c2ccccc2)c1C(=O)O/N=C(\N)c1ccc([N+](=O)[O-])o1`?
HepG2 viability: 13µM*; IDH1 R132H inh: 13%; S2 tox: inconclusive; TGFb SMAD3 inh: 13µM*; LDHA inh: -3

How did COc1ccc(C2CC(=O)Nc3c2c(C)nn3-c2ccc(C)cc2)cc1O (centres undefined) do in these assays?
LDHA inh: 12

Results for O=C(N/N=C/c1c[nH]c2ccccc12)c1cc(-c2ccc(-c3ccccc3)cc2)n[nH]1 ?
HepG2 viability: -76%; ATXN2 expr inh: inconclusive; IDH1 R132H inh: -2%; TGFb SMAD3 inh: inconclusive; LDHA inh: -6

What do the screens show for `COc1cc2c(cc1OC)CN(C(=O)c1ccc([N+](=O)[O-])o1)CC2`?
HepG2 viability: -36%; ATXN2 expr inh: -9%; IDH1 R132H inh: -2%; S2 tox: inactive; TGFb SMAD3 inh: 13µM*; LDHA inh: 8
